Screening data deposited in PubChem BioAssay by National Center for Advancing Translational Sciences (NCATS).
LASV entry inh: inhibitors of Lassa virus binding or cell entry. Lassa virus pseudotype entry inhibition, cell reporter. Potency, µM (top dose mostly 37.9 µM), inactives show at the top dose activity change, negative = inhibition, usual class: inhibitors. hit rate 1.2% among 300,000; calls by dose curve; tested in HEK293 cells; further: potency means the concentration at half of the fitted maximal effect; on the % scale 0 is the no-effect control and ±100 the full control effect; nearly all actives have a fitted effect of over 50% in size
FMDV inh: foot and mouth disease virus antiviral activity; FMDV antiviral cell-based qHTS; Potency, µM (titrated, usually from 57.9 µM), for the others: top-dose activity change, negative = inhibition, hits mostly inhibitors; hit rate 1.2% among 410,000; AID 1159524; calls by dose curve; tested in HEK293T cells; further: read-out not given here; potency means the concentration at half of the fitted maximal effect; on the % scale 0 is the no-effect control and ±100 the full control effect; nearly all actives have a fitted effect of over 45% in size
HCV inhibitor: HCV inhibition; Huh7.5.1 HCVcc-Cre infection, luciferase reporter, 44 h; Potency, µM (doses to about 41.8 µM), inactives show at the highest dose activity change, negative = inhibition, hits mostly inhibitors; hit rate 3.4% among 340,000; AID 651820; active means well fitted inhibition curve with a large enough effect; inconclusive means small, poorly fitted or top-dose-only effect, or another doubt; inactive means no such curve, though single readings can be large or run the other way; further: potency means the concentration at half of the fitted maximal effect; on the % scale 0 is the no-effect control and ±100 the full control effect
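A cell-based infection assay in which seeded cells (1,000 per well) receive test compound after 4 h, are inoculated with HCVcc-Cre at approximately 0.5 moi, and are incubated 44 h before luminescence detection.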
CHX counter: counter-screen for Shiga toxin inhibitors: cycloheximide protein synthesis inhibition; hit rate 12% among 300,000; AID 2314; max response, %; cell reporter, cycloheximide protein synthesis inhibition counterscreen; in the data active means max response mostly above about 13%, no sharp cut-off; inactive means mostly below about 14%; further: read at 38.3 µM for the half of the compounds with a filed dose; 0% is about no effect
Shiga toxin inh: Shiga toxin inhibition; Vero cells, Shiga toxin protein synthesis inhibition reporter; hit rate 9.2% among 290,000; AID 2315; inhibition, % at 38.7 µM; in the data active means inhibition mostly above about 28%, no sharp cut-off; inactive means mostly below about 43%; further: 0% is about no effect
MARV entry inh: inhibitors of Marburg virus binding or cell entry. Marburg virus pseudotyped entry inhibition, cell reporter. Potency, µM (highest dose often 37.8 µM), for the others: at the highest dose activity change, negative = inhibition, usual class: inhibitors. hit rate 1.8% among 300,000. AID 540276; calls by dose curve; tested in HEK293 cells; further: potency means the concentration at half of the fitted maximal effect; on the % scale 0 is the no-effect control and ±100 the full control effect
* marks the source's active call; other numbers are inactive results; ? = inconclusive; . = no result given; [ ] = dose if it differs, or a comment. Rows were chosen to be rich in hits. Some 13% of all compounds tested hit in one or more screens of this group.

SMILES	LASV entry inh	FMDV inh	HCV inhibitor	CHX counter	Shiga toxin inh	MARV entry inh
COc1ccc(C(=O)Nc2ccc3nc(N4CCN(C)CC4)cc(C)c3c2)c(OC)c1	?	-1%	?	-3	-4	?
Cc1cc(C(=O)C(=O)O)c(C)n1-c1ccc(Cl)cc1	19%[46.1 µM]	0%	8%	-3	-8	-7%[46.1 µM]
COc1ccc(N2CCN(C(=O)c3ccc(C)c(NC(=O)C4=C(C)OCCS4)c3)CC2)cc1	.	-10%	5%	-7	-11	.
CCNc1nc2cccnc2s1	.	44%	4%	26*	38	.
CC(CS(=O)(=O)c1ccc2c(c1)NC(=O)CS2)C(=O)NCc1ccccc1Cl (stereo not drawn)	0%[46.1 µM]	4%	-3%	12	-4	-6%[46.1 µM]
CSc1ccc(S(=O)(=O)NCCSC(C)(C)C)cc1	-13%	26%	-23%	-1	-11	-22%
C/C(CCC12CC3CC(CC(C3)C1)C2)=N\NC(N)=S	?	0%	11µM*	-2	-8	-25%
O=C(Nc1nnc(-c2ccco2)o1)C1CC1	16%	6%	1%	1	18	21%
Cc1cc2oc(=O)cc(CN(C)Cc3cccc(F)c3)c2cc1Cl	.	13%	-22%	-2	3	.
CCOC(=O)c1cccc(NC(=O)C2=C(C)C(=O)OC23CCCCC3)c1	6%[46.1 µM]	-3%	.	.	.	12%[46.1 µM]
COc1ccc(-n2nc(C(=O)NCC(=O)N3CCCC(C)C3)c3ccccc3c2=O)cc1Cl (stereo not drawn)	?	-2%	?	17*	36*	-27%[46.1 µM]
Cc1ccccc1-n1c(C)cc(/C=C(\C#N)C(=O)NCC2CCCO2)c1C (stereo not drawn)	15µM*	36%	-17%	65*	123*	-40%
Cc1ccccc1OCCOCCN1CCCCCC1	9%[46.1 µM]	-17%	-13%	-2	-5	10µM*
O=C(COc1ccc(Br)cc1Cl)NC(=S)N1CCc2ccccc21	?	14%	8%	35*	50*	1%[46.1 µM]
CCOc1ccc(N2CC(C(=O)NCCc3ccccc3)CC2=O)cc1 (stereo not drawn)	6%	-14%	5%	-3	21	8%
c1cc(-c2n[nH]c(-c3ccncc3)n2)ccn1	.	-7%	-3%	.	.	.
CC(C)(C)c1ccc(OCC(=O)Nc2ccncc2)c(Br)c1	.	4%	-20%	31*	100*	.
O=C(Nc1ccc2nc(-c3ccc(Br)o3)[nH]c2c1)c1cccs1	?	-5%	?	45*	52*	?
CC1CC(C)CN(CC(=O)N2CCCc3c2c(=O)oc2ccc(OCc4ccccc4)cc32)C1 (stereo not drawn)	?	?	11µM*	-4	3	10µM*
COC(=O)N[C@@H](CCc1ccccc1)[C@]1(C(C)=O)CCCC1=O	.	.	.	.	.	12%[14.2 µM]
Cc1c(C(=O)NCc2ccc(Cl)c(Cl)c2)sc(=O)n1Cc1ccc(S(C)(=O)=O)cc1	.	35µM*	.	.	.	.
CCN(CC)c1ccc2cc(C(=O)Nc3ccccn3)c(=O)oc2c1	?	-3%	8%	79*	63*	-21%
N#CC(CO)(Cc1ccc(OC(F)F)cc1)c1nc2ccccc2[nH]1 (stereo not drawn)	25%	35%	?	23*	40*	?
O=C1N(Cc2cccnc2)C[C@@H]2C[C@@H](c3cccc(OCc4ccccc4)c3)N3CCC[C@@]123	-22%	?	?	0	-6	?
Cc1ccc(Cl)cc1NC(=O)C(=O)N1CCCCC1	.	0%	3%	-3	23	.
SMILES	LASV entry inh	FMDV inh	HCV inhibitor	CHX counter	Shiga toxin inh	MARV entry inh
O=C(Cc1ccccc1)NNc1c2ccccc2nc2ccccc12	-10%[46.1 µM]	1%	?	-3	-5	?
CN(C(=S)Nc1ccc(Oc2ccccc2)cc1)c1ccc(O)cc1	6%	?	?	15	17	?
O=C(CSc1nnc(-c2ccccc2Br)o1)N1CCOCC1	?	19%	-2%	51*	70*	?
C/C(=N\NC(=O)c1ccc(F)cc1)c1cccc(NC(=O)c2cccc(F)c2)c1	.	-3%	?	16*	35*	.
O=C(NCCC1=CCCCC1)c1cccc(S(=O)(=O)N2CCCCC2)c1	?	-10%	-5%	.	.	-19%
Nc1ncnc2c1ncn2[C@@H]1O[C@H](COP(=O)(O)CP(=O)(O)OP(=O)(O)O)[C@H](O)[C@H]1O	.	.	.	.	.	5%
COc1ccc2[nH]cc(CCCN3C(=O)c4ccccc4C3=O)c2c1	11µM*	-19%	-24%	-3	33	?
Cc1ccc(Nc2nc(N)c([N+](=O)[O-])c(NCc3ccccc3)n2)cc1	6%	-28%	-41%	-2	25	?
COc1ccc(NS(=O)(=O)c2cccc(C(=O)NNC(=O)CNC(=O)c3ccccc3F)c2)cc1	5%	-4%	?	.	.	-7%
